High-throughput results (PubChem)
D1 agonist = human D1 receptor agonism; activation, % at 2 µM; 360,000 compounds, 1% hits; HEK293 T-REx D1 cells, calcium flux, agonist mode; P21728; note: 0% is about no effect
Target sequence (P21728 whole entry, looked up): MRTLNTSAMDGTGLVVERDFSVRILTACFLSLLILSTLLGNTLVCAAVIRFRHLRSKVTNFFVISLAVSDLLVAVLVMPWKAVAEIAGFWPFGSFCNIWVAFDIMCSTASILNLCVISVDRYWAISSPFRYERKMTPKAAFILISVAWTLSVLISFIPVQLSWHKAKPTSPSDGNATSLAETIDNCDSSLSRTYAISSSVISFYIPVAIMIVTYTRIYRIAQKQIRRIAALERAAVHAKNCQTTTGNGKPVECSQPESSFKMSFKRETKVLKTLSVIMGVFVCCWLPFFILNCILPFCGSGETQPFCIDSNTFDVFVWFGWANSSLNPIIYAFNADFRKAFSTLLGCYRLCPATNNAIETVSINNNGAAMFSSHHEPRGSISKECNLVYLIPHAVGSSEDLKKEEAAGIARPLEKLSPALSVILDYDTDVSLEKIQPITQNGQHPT
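Tetracycline-induced HEK293 TREx D1 cells, force-coupled to calcium signalling, were dye-loaded with a no-wash calcium kit. Compound was pin-added after a 10 s baseline. Fluorescence was read kinetically at 1 cycle/s for 180 s, with calcium rises flagged as agonism.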
D1 antagonist = blocks dopamine activation of the human D1 receptor. 360,000 compounds, 3.2% hits. P21728. activity change, negative = inhibition, % at 10 µM. HEK293 TREx D1 cells, calcium flux, dopamine EC80; active compounds read low; in the data active = activity change below about -30%; note: % is set by controls: 0 for no effect and ±100 for the full control effect
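Inducible Hek293 Trex D1 cells (tetracycline, overnight, 30 C). Calcium dye 30–90 min RT. Antagonist mode: EC80 dopamine added after 180 s compound read.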
D1 PAM = enhances dopamine response at the human D1 receptor | P21728 | HEK293 TREx D1 cells, calcium flux, dopamine EC20 potentiation | potentiation, % at 10 µM | 360,000 compounds, 0.036% hits; in the data active = potentiation above about 30%; note: 0% is about no effect
TRHR PAM = allosterically enhances the human TRH receptor | TRHR cells, fluo-8 calcium fluorescence, EC20 TRH enhancement | 360,000 compounds, 0.66% hits | P34981 | enhancement, % at 2 µM; in the data active = enhancement above about 30%; note: 0% is about no effect
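Enhancer read-out: after compound pinning and an initial kinetic agonist-mode read, an EC20 of TRH (10 nM final) was injected and fluo-8 calcium signal (Ex 480/Em 530) followed at 1 s/cycle for 100 cycles in TRHR-expressing cells.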
Glioma ERSR ind = ER stress response induction in glioma; U87-MG GRP78 promoter luciferase reporter, 16 h; Potency, µM, for inactives: at the highest dose activation, usual class: activators; 420,000 compounds, 0.02% hits; AID 602332; active = well fitted activation curve with a large enough effect; note: potency is the fitted concentration of half-maximal effect; series mostly up to about 76 µM; % of control where 0% means no effect; nearly all actives have a fitted effect of over 35% in size
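Stably transfected U87-MG human glioma cells carrying a GRP78-based luminescent sensor were seeded at 1000 cells/well, pin-dosed with compounds and incubated 16 h. Luciferase reagent was then added, and end-point luminescence was read after 10 min at room temperature.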
TRHR agonist = TRH receptor (human) agonism; TRHR cells, calcium flux fluo-8, FDSS agonist mode; activation, % at 2 µM; 360,000 compounds, 0.18% hits; AID 493084; note: 0% is about no effect
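Read-out: compound-evoked intracellular calcium rise in TRHR cells, fluo-8 dye, kinetic FDSS fluorescence at 1 s/cycle following a 10-cycle baseline. Cells cultured overnight before dye loading (30 min–1.5 h, RT).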
Numbers without * were called inactive; ? = inconclusive; / = no result given; ! = a repeat was not active. Sampled rows, rich in hits. Any-hit rate of the full collection: about 4%. Cut-off read from the data, not from the text of the source, unless noted: active = activation above about 30%; inactive = the rest.

SMILES | D1 agonist | D1 antagonist | D1 PAM | TRHR PAM | Glioma ERSR ind | TRHR agonist
CCc1ccc(NC(=O)CNS(=O)(=O)c2c(C)noc2C)cc1 | 3 | -31* | 1 | -2 | -3% | 0
Cc1nc(N)nc(N)c1/C=C/C(C)(C)c1ccc(Cl)cc1 | 38* | -20 | -9 | 24 | -12% | 1
COc1ccccc1NS(=O)(=O)c1cccc(NC(=O)c2[nH]c(C)c(C(C)=O)c2C)c1 | 4 | -19 | -6 | 8 | -5% | 0
O=C(Nc1ccc(C(F)(F)F)cc1)c1ccccc1Br | 4 | -38* | -7 | 1 | 8% | 0
COCC1CCN(C(=O)c2cc(COc3ccc4ncccc4c3)on2)CC1 | 14 | -23 | -3 | 10 | 7% | 1
COc1ccc(/C=N/NC(=O)c2cccc([N+](=O)[O-])c2)cc1OC(=O)c1ccccc1 | -2 | -9 | -5 | -1 | -2% | 0
N#C/C(=C\c1ccccn1)c1nc2ccccc2s1 | 148* | -3 | 7 | 3 | 2% | 45*
NC(N)=NCCC[C@H](NC(=O)CNC(=O)c1ccccc1)C(=O)Nc1cc(C(F)(F)F)ccc1Cl | 0 | -13 | 7 | 1 | / | -2
COc1ccccc1Oc1ccc2c(c1)C(=O)N(c1cccc3ncccc13)C2=O | 15 | -35* | -6 | -7 | -10% | 0
CC(C)(C)c1ccc(OCCn2c(CCNC(=O)C3CCCCC3)nc3ccccc32)cc1 | / | / | / | / | -9% | /
Cn1c(=O)oc2cc(S(=O)(=O)N3CCCc4ccccc43)ccc21 | 7 | -17 | / | -8 | -6% | 0
CN(C)c1ccc(/C=C2\C(=O)/C(=C\c3ccc(N(C)C)cc3)c3ccccc32)cc1 | / | / | / | / | -5% | /
O=C(Nc1ccc(Br)cc1F)C(NS(=O)(=O)c1cccc2nsnc12)c1ccccc1 (stereo not given) | 1 | -12 | 0 | 3 | 5% | 0
N#CC1(NC(=O)COC(=O)c2cc([N+](=O)[O-])ccc2N2CCOCC2)CCCCC1 | 0 | -14 | -3 | 9 | 0% | 0
CCc1ccc(NC(=O)CN2C(=O)CC(C)S(=O)(=O)c3ccccc32)cc1 (stereo not given) | 0 | -32* | -3 | 13 | -9% | 0
CCOc1ccc(C(=O)c2cn(CC(=O)Nc3cccc(OC)c3)c3cc4c(cc3c2=O)OCCO4)cc1 | 11 | -2 | 1 | 0 | 0% | 3
CC(C)Cc1[nH]c(=O)c(C#N)c2c1COC(C)(C)C2 | 1 | -33* | -5 | 0 | -6% | 0
Cc1ccc(S(=O)(=O)N(C)C)cc1NC(=S)NC(C)CCCC(C)C (stereo not given) | 6 | -12 | -4 | -1 | -3% | 0
COc1ccc(C(CCN2CCN(c3ccccc3)CC2)c2c(O)cc(OC)cc2OC)cc1 (stereo not given) | 1 | -84* | -9 | -5 | 6% | 0
Cc1ccccc1C(=O)Nc1nnc(S(=O)(=O)N(C)Cc2ccc(Cl)cc2)s1 | 12 | -31* | 0 | 43* | 4% | 0
C=CCc1cc(OC)ccc1OCCOCCN1CCc2ccccc2C1 | 11 | -43* | -11 | 0 | -8% | 0
COc1cccc(N2C(=O)C(CC(=O)Nc3ccc(F)cc3)N(CCC3=CCCCC3)C2=O)c1 (stereo not given) | 9 | -10 | -2 | -11 | -2% | 1
C=CCNC(=O)c1sc(-c2ccccc2)nc1C | 1 | -8 | -5 | 39* | 13% | 0
O=C1CC(C(=O)N2CCCC(c3nc(-c4ccncc4)ncc3-c3ccccc3)C2)C2(CCCCC2)O1 (stereo not given) | / | / | / | / | 3% | /
Cc1cc(F)ccc1OC1C=CC(c2ccc3c(c2)OCO3)OC1CO (stereo not given) | / | / | / | / | -5% | /
SMILES | D1 agonist | D1 antagonist | D1 PAM | TRHR PAM | Glioma ERSR ind | TRHR agonist
COC(=O)c1ccc(/C=C(\C#N)c2nc3ccccc3s2)cc1 | 56* | 26 | 2 | 3 | 1% | 15
COc1cc(O)c(C(=O)/C=C/c2ccccc2)c(OC)c1 | 2 | -56* | -3 | -5 | ? | 0
CCC(=O)OCCCNc1nc(-c2ccc(Cl)cc2)nc2ccccc12 | 17 | -17 | -4 | -4 | 4% | 2
COc1ccc(C2/C=C\CN(CC3CC3)C(Cc3ccccc3)C(=O)N2Cc2ccc(F)cc2)cc1 (stereo not given) | / | / | / | / | -1% | /
Cc1cc2c(c(=O)o1)C1O[C@](CCCCN3C(=O)c4ccccc4C3=O)(Cc3cc(C#N)ccc31)O2 | 1 | -1 | 1 | -3 | / | 1
COc1ccc(CN/C(C)=C(/C#N)C(N)=O)cc1OC | 2 | -66* | -5 | 5 | 2% | 0
C=CCn1cc(CN2CCC(C(=O)Nc3cccc(-c4cccc(Cl)c4)c3)CC2)c(C)n1 | 27 | -35* | -17 | 1 | -3% | 4
CCOC(=O)C1C(=O)C=C(/C=C/c2ccc(N(C)C)cc2)CC1c1ccccc1 (stereo not given) | 230* | -24 | 8 | 18 | 2% | 73*
COc1ccc(C(=O)NCc2ccncc2)cc1S(=O)(=O)N1CCOCC1 | 4 | -48* | / | -5 | -1% | 0
CCc1ccc(CNC(=O)c2cnc3sc(N4CCOCC4)nn3c2=O)cc1 | 0 | 1 | -7 | -2 | -2% | 0
Cc1ccc(-c2cc(C(=O)N(C)CC(=O)Nc3ccccc3Br)c3ccccc3n2)o1 | 2 | 0 | -1 | -8 | -3% | -2
O=C(N/N=C/c1cccs1)C(=O)Nc1cccc(Cl)c1 | 14 | -66* | -4 | 13 | -1% | 1
CCN(CC)c1ccc2cc(C(N)=O)c(=O)oc2c1 | 32* | 1 | 2 | 4 | 0% | 0
COc1ccc(-n2c(CNC(=O)c3cccc4ccccc34)nnc2SC)cc1 | / | / | / | / | -2% | /
O=C(C(=O)c1ccc(O)cc1)c1ccccc1 | 1 | 6 | 0 | -2 | -3% | 0
COC(=O)CSc1nc2ccc(C)cc2[nH]1 | 3 | -36* | -10 | -4 | 2% | -1
COc1cc(NC(=O)CCS(=O)(=O)c2ccc3c(c2)oc(=O)n3C)cc(OC)c1OC | 5 | 4 | 0 | -5 | -5% | 0
Cc1nc(SC(C(N)=O)c2ccccc2)c(C#N)c(C)c1C (stereo not given) | 2 | 1 | -1 | 12 | 0% | 0
Fc1ccc(-c2nc3cnccn3c2NC2CCCC2)cc1 | 1 | -36* | -2 | -3 | -3% | 0
CN(C)C(=O)Nc1ccccc1CC[N+](=O)[O-] | 3 | 1 | -1 | 1 | -1% | 0
CCOc1ccc(S(=O)(=O)Nc2ccc3c(c2)c(C(C)=O)c(C)n3S(=O)(=O)c2ccc(OCC)cc2)cc1 | 0 | 16 | 1 | -1 | ? | 0
COc1ccc(S(=O)(=O)N(CC(=O)NCCSc2ccccc2)c2ccc(Cl)cc2)cc1 | 36* | -8 | 2 | 6 | -4% | -1
CSCC[C@H](NC(=O)[C@H](Cc1ccccc1)NC(=O)[C@H](Cc1cnc[nH]1)NC(=O)CNC(=O)[C@@H](NC(=O)[C@H](C)NC(=O)[C@H](Cc1c[nH]c2ccccc12)NC(=O)[C@H](CC(C)C)NC(=O)[C@H](CC(N)=O)NC(=O)CN)[C@@H](C)O)C(N)=O | / | / | / | / | -4% | /
